Experimental data: PubChem BioAssay (Tox21)
Results filed as inconclusive are left out. The source made the active and inactive calls. Unless noted, calls come from the whole dose curve.

Columns and labels:
[1] = qHTS assay to identify small molecule antagonists of the peroxisome proliferator-activated receptor delta (PPARd) signaling pathway - cell viability counter screen (AID 743213; active = well fitted curve in the direction sought with a large enough effect in the repeat runs; an effect the other way counts as inactive or inconclusive; note: % is set by controls: 0 for no effect and ±100 for the full control effect; nearly all actives have a fitted effect of over 50% in size)
Method in brief: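 Agonist-stimulated (L165041, 300 nM final) HEK293H PPARd UAS-bla cells are exposed to compounds for 17 h at 37 C, and ATP-based luminescence (CellTiter-Glo) from the same wells reports cytotoxicity.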

[2] = qHTS assay to identify small molecule agonists of the farnesoid-X-receptor (FXR) signaling pathway - cell viability counter screen (AID 743218; active = well fitted curve in the direction sought with a large enough effect in the repeat runs; an effect the other way counts as inactive or inconclusive; note: % is set by controls: 0 for no effect and ±100 for the full control effect; nearly all actives have a fitted effect of over 45% in size)
Method in brief: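 FXR-UAS-bla HEK 293T cells, plated 5 h at 37 C, were exposed to compounds for 16 h at 37 C. CellTiter-Glo was then added to the same wells as the bla readout; luminescence read after 30 min at room temperature.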

[3] = qHTS assay to identify small molecule antagonists of the farnesoid-X-receptor (FXR) signaling pathway - cell viability counter screen (AID 743221; active = well fitted cell-killing curve with a large enough effect in the repeat runs, not every such curve was filed as active; note: % is set by controls: 0 for no effect and ±100 for the full control effect; nearly all actives have a fitted effect of over 50% in size)
Method in brief: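 Cytotoxicity is taken from ATP luminescence (CellTiter-Glo, 30 min, room temperature) in FXR-bla HEK 293T cells previously incubated 16 h at 37 C with compound and chenodeoxycholic acid at 50 uM final.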

[4] = qHTS assay to identify small molecule antagonists of the vitamin D receptor (VDR) signaling pathway - cell viability counter screen (AID 743225; active = well fitted curve in the direction sought with a large enough effect in the repeat runs; an effect the other way counts as inactive or inconclusive; note: % is set by controls: 0 for no effect and ±100 for the full control effect; nearly all actives have a fitted effect of over 50% in size)
Method in brief: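 Same-well multiplex: following 16 h treatment of HEK 293T cells carrying a UAS-driven beta-lactamase reporter with compound and agonist (3 nM final), and a 2 h FRET substrate step, CellTiter-Glo was added and luminescence read after 30 min.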

[5] = qHTS assay to identify small molecule agonists of the NFkB signaling pathway (AID 1159509; active = well fitted curve in the direction sought with a large enough effect in the signal ratio in the repeat runs, not every such curve was filed as active; the % refers to the signal ratio; note: series mostly up to about 61 µM; % is set by controls: 0 for no effect and ±100 for the full control effect)
Method in brief: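 NFkB-bla ME-180 cells carry a beta-lactamase reporter under an NF-kB response element. They were plated overnight, then exposed to compounds for 5 h at 37 C. Read-out is LiveBLAzer FRET after 1.5 hr at room temperature (405 nm excitation; 460/530 nm emission).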

[6] = qHTS assay to identify small molecule agonists of the NFkB signaling pathway - cell viability counter screen (AID 1159515); note: series mostly up to about 61 µM; % is set by controls: 0 for no effect and ±100 for the full control effect; nearly all actives have a fitted effect of over 55% in size
Method in brief: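 NFkB-bla ME-180 cells, 2,000/well, were plated overnight at 37 C, 5% CO2, then exposed to compounds in DMSO for 5 hr. After the bla FRET read, CellTiter-Glo was added to the same wells; luminescence was read after 30 min at room temperature.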

[7] = qHTS assay to identify small molecule agonists of the endoplasmic reticulum stress response signaling pathway (AID 1159516; active = well fitted activation curve with a large enough effect in the signal ratio in the repeat runs, not every such curve was filed as active; the % refers to the signal ratio; note: % is set by controls: 0 for no effect and ±100 for the full control effect)
Method in brief: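 CellSensor ESRE-bla HeLa cells, carrying a beta-lactamase reporter driven by the ER stress response element, were plated overnight and exposed to compounds for 5 hr at 37 C. Reporter activity was read as FRET substrate fluorescence after 2 hr at room temperature.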

[8] = qHTS assay to identify small molecule agonists of the endoplasmic reticulum stress response signaling pathway - cell viability counter screen (AID 1159517); note: series mostly up to about 61 µM; % is set by controls: 0 for no effect and ±100 for the full control effect; nearly all actives have a fitted effect of over 50% in size
Method in brief: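 ESRE-bla HeLa cells, 1,500 per well, seeded overnight then treated with compounds for 5 hr at 37 C. After the beta-lactamase read, viability in the same wells is measured by CellTiter-Glo luminescence after 30 min at room temperature.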

[9] = qHTS assay to identify small molecule antagonists of the retinoid-related orphan receptor gamma (ROR-gamma) signaling pathway - cell viability counter screen (AID 1159520; active = well fitted curve in the direction sought with a large enough effect in the repeat runs; an effect the other way counts as inactive or inconclusive)
Method in brief: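 Tet-on ROR gamma CHO cells were given compounds for 2 hr, then doxycycline hyclate at 1 uM final, and incubated 16 hr at 37 C. Viability was measured as ATP content by CellTiter-Glo luminescence.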

[10] = qHTS assay to identify small molecule agonists of the AP-1 signaling pathway - cell viability counter screen (AID 1159525); note: nearly all actives have a fitted effect of over 55% in size
Method in brief: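 AP-1-bla ME-180 cells in Opti-MEM with 0.5% dialyzed FBS, compound exposure 5 h at 37 C in 15-point titration. Viability read in the same wells as ATP content by CellTiter-Glo luminescence, normalised to tetra-n-octylammonium bromide and DMSO controls.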

[11] = target: Retinoic acid receptor RXR-alpha (Homo sapiens) (UniProt P19793); assay: qHTS assay to identify small molecule agonists of the RXR signaling pathway (AID 1159527); note: % is set by controls: 0 for no effect and ±100 for the full control effect; nearly all actives have a fitted effect of over 35% in size
Method in brief: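 Compounds in DMSO were added to RXR-alpha-UAS-bla HEK 293T cells kept in 2% charcoal-stripped serum, and incubated 16 hr at 37 C with 5% CO2. Reporter signal came from a 2 hr B/G FRET substrate step.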

[12] = target: Bile acid receptor (Homo sapiens) (UniProt Q96RI1); assay: qHTS assay to identify small molecule antagonists of the farnesoid-X-receptor (FXR) signaling pathway (AID 743217; active = well fitted inhibition curve with a large enough effect in the signal ratio in the repeat runs, not every such curve was filed as active; the % refers to the signal ratio; note: % is set by controls: 0 for no effect and ±100 for the full control effect)
Method in brief: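 FXR-UAS-bla HEK 293T cells pre-incubated 5 h at 37 °C, then exposed to compounds with chenodeoxycholic acid (50 uM final) for 16 h at 37 °C. Beta-lactamase reporter read by LiveBLAzer B/G FRET substrate fluorescence after 2 h at room temperature.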

[13] = target: Bile acid receptor (Homo sapiens) (UniProt Q96RI1); assay: qHTS assay to identify small molecule agonists of the farnesoid-X-receptor (FXR) signaling pathway (AID 743220; active = well fitted activation curve with a large enough effect in the signal ratio in the repeat runs, not every such curve was filed as active; the % refers to the signal ratio; note: % is set by controls: 0 for no effect and ±100 for the full control effect)
Method in brief: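 Beta-lactamase reporter under UAS control in GeneBLAzer FXR HEK 293T cells (5000/well) measured with LiveBLAzer FRET substrate after 2 h at room temperature. Compound exposure lasted 16 h at 37C.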

[14] = target: Vitamin D3 receptor (Homo sapiens) (UniProt P11473); assay: qHTS assay to identify small molecule agonists of the vitamin D receptor (VDR) signaling pathway (AID 743222); note: % is set by controls: 0 for no effect and ±100 for the full control effect
Method in brief: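 VDR-bla cells were plated 4 h at 37C/5% CO2, then exposed to compounds in DMSO for 16 h. After LiveBLAzer B/G FRET substrate addition and 2 h at room temperature, beta-lactamase reporter fluorescence was read.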

[15] = target: Vitamin D3 receptor (Homo sapiens) (UniProt P11473); assay: qHTS assay to identify small molecule antagonists of the vitamin D receptor (VDR) signaling pathway (AID 743223; active = well fitted inhibition curve with a large enough effect in the signal ratio in the repeat runs, not every such curve was filed as active; the % refers to the signal ratio; note: % is set by controls: 0 for no effect and ±100 for the full control effect)
Method in brief: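 Quantitative HTS in VDR-bla reporter cells stimulated with 1alpha,25-dihydroxyvitamin D3, 3 nM final. Compound exposure 16 h, 37C, 5% CO2. Read-out: beta-lactamase FRET substrate fluorescence, 2 h RT.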

[16] = qHTS assay to identify small molecule agonists of the vitamin D receptor (VDR) signaling pathway - cell viability counter screen (AID 743224; active = well fitted curve in the direction sought with a large enough effect in the repeat runs; an effect the other way counts as inactive or inconclusive)
Method in brief: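 VDR-bla cells were preincubated 4 h at 37C/5% CO2, then exposed to compounds for 16 h. After the 2 h room-temperature bla FRET read, CellTiter-Glo was added to the same wells and luminescence read after 30 min.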

[17] = qHTS assay to identify small molecule agonists of the AP-1 signaling pathway (AID 1159526); note: % is set by controls: 0 for no effect and ±100 for the full control effect
[18] = target: Peroxisome proliferator-activated receptor delta (Homo sapiens) (UniProt Q03181); assay: qHTS assay to identify small molecule agonists of the peroxisome proliferator-activated receptor delta (PPARd) signaling pathway (AID 743212); note: % is set by controls: 0 for no effect and ±100 for the full control effect
Method in brief: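 GeneBLAzer UAS-bla HEK293H cells carrying a PPARδ construct were exposed to compounds at 37 °C. Beta-lactamase activity was read by FRET fluorescence after 2 h at room temperature with LiveBLAzer B/G substrate.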

[19] = target: Nuclear receptor ROR-gamma (Homo sapiens) (UniProt P51449); assay: qHTS assay to identify small molecule antagonists of the retinoid-related orphan receptor gamma (ROR-gamma) signaling pathway (AID 1159521; active = well fitted curve in the direction sought with a large enough effect in the repeat runs; an effect the other way counts as inactive or inconclusive)
Method in brief: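 Inducible-expression reporter assay: doxycycline (1 uM final) switched on RORγ in CHO cells bearing a ROR response element-luciferase construct, with test compounds present from 2 h beforehand. Decreased luminescence after 16 h defined antagonist activity.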

[20] = target: Peroxisome proliferator-activated receptor delta (Homo sapiens) (UniProt Q03181); assay: qHTS assay to identify small molecule antagonists of the peroxisome proliferator-activated receptor delta (PPARd) signaling pathway (AID 743215; active = well fitted inhibition curve with a large enough effect in the signal ratio in the repeat runs, not every such curve was filed as active; the % refers to the signal ratio)
Method in brief: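 PPARd UAS-bla HEK293H cells were pre-incubated 5 h at 37 C, then given test compounds in DMSO plus agonist L165041 (300 nM final). After 17 h at 37 C, beta-lactamase FRET substrate was added; fluorescence read after 2 h at room temperature.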

Vitamin D3 receptor (Homo sapiens), sequence (P11473 whole entry, looked up): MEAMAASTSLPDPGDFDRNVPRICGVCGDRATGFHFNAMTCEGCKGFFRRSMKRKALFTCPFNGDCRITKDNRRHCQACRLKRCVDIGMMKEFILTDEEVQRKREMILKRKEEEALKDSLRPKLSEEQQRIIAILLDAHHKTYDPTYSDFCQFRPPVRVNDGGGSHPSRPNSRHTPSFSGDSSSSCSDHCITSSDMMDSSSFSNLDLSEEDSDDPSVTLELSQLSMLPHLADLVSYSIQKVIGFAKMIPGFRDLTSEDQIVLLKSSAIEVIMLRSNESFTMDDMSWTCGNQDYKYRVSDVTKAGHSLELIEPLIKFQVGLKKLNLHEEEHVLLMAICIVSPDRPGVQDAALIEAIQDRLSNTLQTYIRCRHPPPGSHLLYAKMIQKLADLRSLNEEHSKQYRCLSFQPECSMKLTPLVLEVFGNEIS
Peroxisome proliferator-activated receptor delta (Homo sapiens), sequence (Q03181 whole entry, looked up): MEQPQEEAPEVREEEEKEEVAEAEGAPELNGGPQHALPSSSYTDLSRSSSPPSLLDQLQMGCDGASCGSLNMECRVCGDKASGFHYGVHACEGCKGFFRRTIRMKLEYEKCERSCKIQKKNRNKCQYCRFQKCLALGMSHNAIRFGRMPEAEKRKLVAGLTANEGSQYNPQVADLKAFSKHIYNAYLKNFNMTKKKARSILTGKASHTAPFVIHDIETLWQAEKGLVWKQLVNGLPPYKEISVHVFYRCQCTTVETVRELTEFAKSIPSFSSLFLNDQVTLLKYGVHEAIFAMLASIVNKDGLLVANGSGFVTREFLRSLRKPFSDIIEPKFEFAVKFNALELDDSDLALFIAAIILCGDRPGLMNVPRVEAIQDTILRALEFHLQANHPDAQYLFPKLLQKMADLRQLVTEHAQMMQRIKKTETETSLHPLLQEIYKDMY
Retinoic acid receptor RXR-alpha (Homo sapiens), sequence (P19793 whole entry, looked up): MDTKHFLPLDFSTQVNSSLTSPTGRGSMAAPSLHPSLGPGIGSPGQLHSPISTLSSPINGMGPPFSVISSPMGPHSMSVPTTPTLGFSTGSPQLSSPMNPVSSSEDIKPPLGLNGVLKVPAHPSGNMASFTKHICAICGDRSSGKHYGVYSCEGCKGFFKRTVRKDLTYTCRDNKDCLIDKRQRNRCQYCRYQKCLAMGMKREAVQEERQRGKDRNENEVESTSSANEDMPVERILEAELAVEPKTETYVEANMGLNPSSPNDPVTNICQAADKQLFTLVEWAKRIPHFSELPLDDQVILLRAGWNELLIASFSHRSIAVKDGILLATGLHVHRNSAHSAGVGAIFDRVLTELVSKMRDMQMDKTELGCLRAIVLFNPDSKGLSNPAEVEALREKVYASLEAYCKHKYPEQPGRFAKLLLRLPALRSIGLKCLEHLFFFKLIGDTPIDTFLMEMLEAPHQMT
Bile acid receptor (Homo sapiens), sequence (Q96RI1 whole entry, looked up): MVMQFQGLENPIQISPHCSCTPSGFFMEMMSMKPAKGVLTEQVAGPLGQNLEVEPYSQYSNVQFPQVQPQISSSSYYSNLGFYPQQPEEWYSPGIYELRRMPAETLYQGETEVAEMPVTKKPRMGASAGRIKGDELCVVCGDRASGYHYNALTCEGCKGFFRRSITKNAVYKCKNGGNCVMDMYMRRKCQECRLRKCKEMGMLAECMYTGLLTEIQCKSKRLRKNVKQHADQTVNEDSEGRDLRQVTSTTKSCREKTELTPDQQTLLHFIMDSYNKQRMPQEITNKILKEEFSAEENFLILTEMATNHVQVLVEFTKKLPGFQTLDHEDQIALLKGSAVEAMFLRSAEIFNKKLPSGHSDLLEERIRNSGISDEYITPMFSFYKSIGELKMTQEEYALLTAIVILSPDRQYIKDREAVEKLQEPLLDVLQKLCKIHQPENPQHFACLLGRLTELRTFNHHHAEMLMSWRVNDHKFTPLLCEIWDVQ

CN(C)CCC(c1ccc(Cl)cc1)c1ccccn1 (stereo not drawn)
inactive: outcome [1] | Potency [2] | Potency [3] | outcome [4] | outcome [5] | outcome [6] | outcome [7] | outcome [8] | Potency [9] | Potency [10] | Potency [11]

OCCOCCN1CCN(C2=Nc3ccccc3Sc3ccccc32)CC1
inactive: outcome [12] | Potency [2] | outcome [13] | outcome [14] | outcome [15] | Potency [16] | outcome [4] | outcome [5] | outcome [6] | outcome [7] | outcome [8] | Potency [9] | Potency [10] | outcome [17]

CCCCCCCCC/C=C/CC1CC(=O)OC1=O (stereo not drawn)
inactive: outcome [18] | outcome [1] | outcome [12] | outcome [13] | outcome [14] | outcome [15] | Potency [16] | outcome [4] | outcome [5] | outcome [6] | outcome [7] | outcome [8] | Potency [9] | Potency [10] | outcome [17]

CCN(CC)c1ccc(C(=O)c2ccccc2C(=O)O)c(O)c1
inactive: outcome [1] | Potency [2] | Potency [3] | outcome [14] | outcome [5] | outcome [6] | outcome [7] | outcome [8] | Potency [9] | Potency [19] | Potency [10] | outcome [17]

O=C(O)c1cc(=O)c2c(OCC(O)COc3cccc4oc(C(=O)O)cc(=O)c34)cccc2o1
inactive: outcome [18] | outcome [1] | Potency [2] | Potency [3] | Potency [16] | outcome [5] | outcome [6] | outcome [7] | outcome [8] | Potency [9] | Potency [19] | Potency [10] | outcome [17]

O=C(O)[C@H](O)[C@@H](O)[C@H](O)[C@H](O)CO
inactive: outcome [18] | outcome [1] | Potency [2] | Potency [3] | outcome [14] | outcome [15] | Potency [16] | outcome [5] | outcome [6] | outcome [7] | outcome [8] | Potency [9] | Potency [10] | activation [17] 7.9% [at 2.72 µM]

O=P(OC(CCl)CCl)(OC(CCl)CCl)OC(CCl)CCl
inactive: outcome [18] | outcome [1] | Potency [2] | outcome [14] | outcome [15] | outcome [5] | outcome [6] | outcome [7] | outcome [8] | Potency [9] | Potency [10] | Potency [11]

CC(=O)CC(=O)Nc1ccccc1C
inactive: outcome [1] | Potency [2] | Potency [3] | outcome [14] | outcome [15] | outcome [4] | outcome [5] | outcome [6] | outcome [7] | outcome [8] | Potency [9] | Potency [10] | outcome [17]

CN(C)CCC(c1ccccc1)c1ccccn1 (stereo not drawn)
inactive: outcome [18] | outcome [1] | Potency [2] | Potency [3] | outcome [14] | outcome [15] | outcome [4] | outcome [5] | outcome [6] | outcome [7] | outcome [8] | Potency [9] | Potency [10] | outcome [17] | Potency [11]

O=C(CC(C(=O)OC1CCCCC1)S(=O)(=O)O)OC1CCCCC1 (stereo not drawn)
inactive: outcome [18] | outcome [1] | Potency [20] | outcome [12] | Potency [2] | outcome [13] | Potency [16] | outcome [4] | outcome [5] | outcome [6] | outcome [7] | outcome [8] | Potency [19] | Potency [10] | outcome [17] | Potency [11]

CCCSc1ccc2nc(NC(=O)OC)[nH]c2c1
inactive: outcome [1] | Potency [2] | outcome [14] | Potency [16] | outcome [4] | outcome [5] | outcome [6] | outcome [7] | outcome [8] | Potency [9] | Potency [19] | Potency [10] | outcome [17]

CCc1cccc(C)c1N
inactive: outcome [18] | outcome [1] | Potency [2] | Potency [3] | outcome [14] | outcome [15] | Potency [16] | outcome [4] | outcome [5] | outcome [6] | outcome [7] | outcome [8] | Potency [9] | Potency [19] | Potency [10] | outcome [17]

O=C(O)c1ccccc1C(c1ccc(O)cc1)c1ccc(O)cc1
inactive: outcome [18] | outcome [1] | Potency [2] | Potency [16] | outcome [4] | outcome [5] | outcome [6] | outcome [7] | outcome [8] | Potency [9] | Potency [19] | Potency [10] | outcome [17]

N[C@@H](Cc1cc(I)c(Oc2cc(I)c(O)c(I)c2)c(I)c1)C(=O)O
inactive: outcome [18] | outcome [1] | Potency [2] | outcome [14] | outcome [15] | Potency [16] | outcome [4] | outcome [5] | outcome [6] | outcome [7] | outcome [8] | Potency [9] | Potency [10] | outcome [17] | Potency [11]

CC(=O)c1ccccc1
inactive: outcome [18] | outcome [1] | Potency [2] | outcome [4] | outcome [5] | outcome [6] | outcome [7] | outcome [8] | Potency [9] | Potency [10] | outcome [17]

CCCCCC1=CCCC1=O
inactive: outcome [18] | outcome [1] | outcome [12] | Potency [2] | outcome [13] | outcome [14] | outcome [15] | Potency [16] | outcome [4] | outcome [5] | outcome [6] | outcome [7] | outcome [8] | Potency [9] | Potency [10] | outcome [17] | Potency [11]

COc1ccc(NC(C)=O)cc1N
inactive: outcome [18] | outcome [1] | Potency [2] | Potency [3] | outcome [4] | outcome [5] | outcome [6] | outcome [7] | outcome [8] | Potency [9] | Potency [10] | outcome [17]

O=[N+]([O-])c1ccc(/C=C/c2ccc([N+](=O)[O-])cc2S(=O)(=O)O)c(S(=O)(=O)O)c1
inactive: outcome [1] | Potency [2] | Potency [3] | outcome [14] | outcome [15] | outcome [4] | outcome [5] | outcome [6] | outcome [7] | outcome [8] | Potency [9] | Potency [19] | Potency [10] | outcome [17]

O=S(=O)(O)c1ccc2ccccc2c1
inactive: outcome [18] | outcome [1] | Potency [20] | outcome [12] | Potency [2] | outcome [13] | outcome [14] | outcome [15] | outcome [4] | outcome [5] | outcome [6] | outcome [7] | outcome [8] | Potency [9] | Potency [10] | outcome [17]

C=CCNC(N)=S
inactive: outcome [18] | outcome [1] | Potency [20] | Potency [2] | Potency [3] | outcome [14] | outcome [15] | Potency [16] | outcome [4] | outcome [5] | outcome [6] | outcome [7] | outcome [8] | Potency [9] | Potency [10] | outcome [17]
